Source: PubChem BioAssay (EPA / NIEHS)
Inconclusive results are not listed. Activity calls are given as the source filed them. How the source made its calls, unless noted: active means hit-call score of the fitted dose curve at least 0.9, where 1 is the maximum; inactive means score below 0.9.

Key:
[1] = CCTE_Harrill_HTTr_Apoptosis_MCF7: CCTE's 6-hour Apoptosis Assessment for the High-Throughput Transcriptomics (HTTr) Platform, in MCF-7 cells cultured in DMEM + 10% fetal bovine serum, Harrill Lab (AID 2284011)
Procedure, shortened: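 Cells are dosed with test chemicals at eight concentrations and imaged 6 hours later for caspase-3/7 activity using a green fluorogenic detection reagent. Activity is fitted in both directions against DMSO controls.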

[2] = CCTE_Shafer_MEA_acute_burst_number: CCTE's Neural Acute Assay for Single-Electrode Bursts, Shafer Lab (AID 2284013)
Procedure, shortened: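 Spontaneous network activity of primary rat cortical neurons was recorded extracellularly on microelectrode arrays at 37 C, with 40-min periods before and during exposure to 0.03-40 uM compound on DIV 13 or 15.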

[3] = CCTE_Shafer_MEA_acute_burst_duration_mean: CCTE's Neural Acute Assay for Mean Burst Duration, Shafer Lab (AID 2284014);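 further: hits are decreases in mean burst duration relative to DMSO controls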
Procedure, shortened: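 Read-out is the per-well percent change in mean burst duration (first to last spike within a single-electrode burst) between 40-min recordings before and after compound. Cultures were primary rat cortical neurons on MEAs, dosed at 0.03-40 uM on DIV 13 or 15.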

[4] = CCTE_Shafer_MEA_acute_per_burst_spike_number_mean: CCTE's Neural Acute Assay for Average Number of Spikes Per Burst, Shafer Lab (AID 2284015);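 further: hits are decreases in mean spikes per burst versus baseline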
Procedure, shortened: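 Rat primary cortical neurons on 48-well MEAs (DIV 13 or 15) were treated with 0.03-40 uM compound at 37 C. Mean spikes per burst over 40 min were recorded before and after exposure and expressed as percent change from baseline, relative to DMSO.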

[5] = CCTE_Shafer_MEA_acute_interburst_interval_mean: CCTE's Neural Acute Assay for Mean Interburst Interval, Shafer Lab (AID 2284016);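 further: percent change of mean interburst interval versus each well's own pre-dose baseline; curves fitted for decrease in interburst interval relative to DMSO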
Procedure, shortened: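 Rat primary cortical neurons on 48-well MEAs at DIV 13 or 15 were exposed acutely to 0.03-40 uM. Spikes detected at 8x rms noise, 37 C. Mean interburst interval from 40 min recordings expressed as percent change from 40 min pre-treatment baseline.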

[6] = CCTE_Shafer_MEA_acute_burst_percentage_mean: CCTE's Neural Acute Assay for Percentage of Spikes in a Burst, Shafer Lab (AID 2284017);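 on AC50: curve fitted for loss of signal so potency reflects decreased burst percentage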
Procedure, shortened: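 Primary rat cortical neurons on 48-well MEA plates, treated on DIV 13 or 15 at 0.03-40 uM. Spikes detected at 8x rms noise at 37C; percent change from 40-min baseline to 40-min post-dose recording, fitted versus DMSO.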

[7] = CCTE_Shafer_MEA_acute_burst_percentage_std: CCTE's Neural Acute Assay for Standard Deviation of Burst Percentage, Shafer Lab (AID 2284018);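 further: fitted in the negative direction so actives lower burst percentage SD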
Procedure, shortened: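 Value is percent change from baseline in the across-electrode SD of spikes-in-bursts percentage, wells with >/= 10 active electrodes. Acute 40-min exposure to 0.03-40 uM on DIV 13 or 15 rat cortical cultures, recorded at 37 C after 40-min baseline.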

[8] = CCTE_Shafer_MEA_acute_per_network_burst_spike_number_mean: CCTE's Neural Acute Assay for Average Number of Spikes in a Network Burst, Shafer Lab (AID 2284019);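 on AC50: curve fitted for loss of signal so actives reduce spikes per network burst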
Procedure, shortened: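 Read-out is mean spike count per network burst, taken as percent change between a 40-min pre-exposure and a 40-min post-exposure recording per well. Rat primary cortical neurons on MEAs at 37 C, DIV 13 or 15; compounds at 0.03-40 uM.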

[9] = CCTE_Shafer_MEA_acute_per_network_burst_spike_number_std: CCTE's Neural Acute Assay for Standard Deviation of Number of Spikes in a Network Burst, Shafer Lab (AID 2284020);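 further: fitted for decrease in spike-number SD versus DMSO so actives lower it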
Procedure, shortened: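 Spontaneous network activity of primary rat cortical neurons is recorded extracellularly before and after a 40-min compound exposure (0.03-40 uM) at 37 C. The endpoint is the well's percent change in burst spike-number SD.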

[10] = CCTE_Shafer_MEA_acute_per_network_burst_electrodes_number_mean: CCTE's Neural Acute Assay for Mean Number of Electrodes in a Network Burst, Shafer Lab (AID 2284021);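 further: curves fitted for decreases only so hits reduce electrodes per burst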
Procedure, shortened: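 Cultures of rat cortex neurons were exposed on DIV 13 or 15 to compounds at 0.03-40 uM in at least three wells each. Activity over 40 min before and 40 min after exposure at 37 C gave the percent change in electrodes per network burst.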

[11] = CCTE_Shafer_MEA_acute_network_burst_percentage: CCTE's Neural Acute Assay for Percentage of Network Bursts, Shafer Lab (AID 2284022);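 further: curves fitted for loss so actives lower network burst percentage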
Procedure, shortened: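 Cortical neurons from rat were grown over microelectrode arrays and used on day 13 or 15 in vitro. Wells with at least 10 active electrodes received test chemical at 0.03-40 uM. Activity during 40 min of exposure was compared with the preceding 40-min baseline.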

[12] = CCTE_Shafer_MEA_acute_synchrony_index: CCTE's Neural Acute Assay for Synchrony, Shafer Lab (AID 2284027);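 further: network synchrony index of spontaneous spiking in primary rat cortical neurons on MEAs; fitted for loss of signal so actives lower synchrony relative to DMSO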
Procedure, shortened: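 Primary rat cortical neurons on 48-well MEAs, dosed at 0.03–40 uM on DIV 13 or 15. Spikes are recorded for 40 min at 37C before and after exposure, and synchrony index (0–1) is expressed as percent change from baseline per well.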

[13] = molecular target: Estrogen receptor (Homo sapiens) (UniProt P03372); assay: CCTE_Deisenroth_AIME_384WELL_LUC_Active: CCTE's 384-well Estrogen Receptor Transactivation Assay with AIME metabolic competence (ERTA luciferase; metabolism positive), Deisenroth Lab (AID 2284030; active means hit-call score of the fitted dose curve at least 0.9, where 1 is the maximum)
Sequence of Estrogen receptor (Homo sapiens) (P03372 whole entry, looked up): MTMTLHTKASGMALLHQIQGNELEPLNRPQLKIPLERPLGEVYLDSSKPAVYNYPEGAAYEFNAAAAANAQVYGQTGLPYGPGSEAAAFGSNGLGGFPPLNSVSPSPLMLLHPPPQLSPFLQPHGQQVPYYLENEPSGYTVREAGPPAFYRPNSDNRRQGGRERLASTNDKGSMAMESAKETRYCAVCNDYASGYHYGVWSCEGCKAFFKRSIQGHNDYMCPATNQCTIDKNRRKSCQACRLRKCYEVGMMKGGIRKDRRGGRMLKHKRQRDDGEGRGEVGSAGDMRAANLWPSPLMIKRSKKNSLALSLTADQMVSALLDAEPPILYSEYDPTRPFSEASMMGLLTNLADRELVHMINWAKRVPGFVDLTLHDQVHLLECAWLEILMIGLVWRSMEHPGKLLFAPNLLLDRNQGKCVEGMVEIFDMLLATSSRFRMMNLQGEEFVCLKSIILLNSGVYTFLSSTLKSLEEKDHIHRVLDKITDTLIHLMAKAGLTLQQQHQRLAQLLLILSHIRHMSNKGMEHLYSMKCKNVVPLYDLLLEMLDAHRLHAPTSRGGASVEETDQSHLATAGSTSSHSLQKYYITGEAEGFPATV
Procedure, shortened: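 In this metabolism-positive format, a 2-hour exposure to alginate-immobilized rat S9 precedes a 24 hour luciferase transactivation readout in VM7Luc4E2 cells. Dosing spans 10 concentrations from 0.002 to 200 uM.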

[14] = CCTE_Harrill_HTTr_CellCount_MCF7: CCTE's Cell Proliferation Assessment for the High-Throughput Transcriptomics (HTTr) Platform, Harrill Lab (AID 2284012; active means hit-call score of the fitted dose curve at least 0.9, where 1 is the maximum;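 further: cells exposed to compound for six hours; intended direction is loss of nuclei count meaning fewer cells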)
Procedure, shortened: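 MCF7 cells exposed 6 hours to an eight-point dilution series; Hoechst-stained nuclei counted by high-content imaging. Bidirectional curve fitting against DMSO baseline.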

[15] = CCTE_Shafer_MEA_dev_firing_rate_mean: CCTE's Neural Network Formation Assay for Mean Firing Rate, Shafer Lab (AID 2284031);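 further: curve fitted for loss of firing so AC50 reflects decreased mean firing rate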
Procedure, shortened: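 Primary rat cortical neurons on 48-well MEA plates, exposed from plating day 0 with dosing renewed on DIV 5 and 9. Mean well firing rate over active electrodes, recorded days 5, 7, 9, 12, summarised as trapezoidal AUC.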

[16] = CCTE_Shafer_MEA_dev_per_burst_spike_percent: CCTE's Neural Network Formation Assay for Percent of Spikes in a Burst, Shafer Lab (AID 2284032);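 further: fitted as a decrease in burst spike percentage below DMSO baseline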
Procedure, shortened: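 Rat primary cortical neurons on 16-electrode MEA wells, dosed from plating day 0 for 12 days with renewal on DIV 5 and 9; spikes-in-bursts percentage averaged over bursting electrodes, collapsed as AUC across days 5, 7, 9, 12; loss direction versus DMSO.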

Measured: AC50

O=C(O)CN(CC(=O)O)CC(=O)O
active: [13] 28.5 µM
not listed: [14] | [15] | [16]
inactive: all other assays above

COC(=O)[C@H]1[C@H]2C[C@@H]3c4[nH]c5cc(OC)ccc5c4CCN3C[C@H]2C[C@@H](OC(=O)c2cc(OC)c(OC)c(OC)c2)[C@@H]1OC
inactive: [1] | [14] | [3] | [7] | [10] | [11]
active: [2] 0.82 µM | [4] 582 nM | [5] 4.18 µM | [6] 34.3 µM | [8] 808 nM | [9] 20 µM | [12] 4.97 µM | [15] 2.8 µM | [16] 5.76 µM

O=C(N[C@@H](c1ccccc1)[C@@H]1CCCCN1)c1cccc(C(F)(F)F)c1Cl
active: [2] 3.29 µM | [5] 7.65 µM | [6] 5 µM | [9] 5 µM | [10] 5 µM | [11] 9.12 µM | [12] 5 µM
inactive: [1] | [14] | [3] | [4] | [7] | [8]

O=C1CCCCC1
inactive: [1] | [14] | [13]

CN(C)CCCN1c2ccccc2Sc2ccc(Cl)cc21
active: [1] 50 µM | [6] 33.2 µM | [7] 31.6 µM | [12] 32.2 µM | [15] 3.43 µM | [16] 6.1 µM
not listed: [13]
inactive: all other assays above

CCOCCOCCO
inactive: [14]

c1ccc2occc2c1
not listed: [15] | [16]
inactive: all other assays above

NC1CCCCC1
inactive: [1] | [14] | [13]

Cn1cnc2c1c(=O)[nH]c(=O)n2C
inactive: [14]

CC(=O)OC1CC(C)OC(C)O1 (centres undefined)
inactive: [14]

CCc1nc(N)nc(N)c1-c1ccc(Cl)cc1
inactive: [14]

CCCCCCCC(=O)OC
inactive: [1] | [13]

CS(=O)(=O)c1ccc([C@@H](C[C@H]2CCC(=O)C2)C(=O)Nc2cnccn2)cc1Cl
inactive: [14]

CC(=O)O[C@]1(C(C)=O)CC[C@H]2[C@@H]3C=C(Cl)C4=CC(=O)[C@@H]5C[C@@H]5[C@]4(C)[C@H]3CC[C@@]21C
inactive: [14]

CCCC(=O)O
not listed: [13] | [15] | [16]
inactive: all other assays above

NC(=Nc1ccccc1)Nc1ccccc1
active: [2] 1.53 µM | [5] 1.27 µM | [6] 29.5 µM
not listed: [13] | [14] | [15] | [16]
inactive: all other assays above

COc1ccc(OC(F)(F)F)cc1CN[C@H]1CCCN[C@H]1c1ccccc1
inactive: [3] | [10] | [12]
active: [2] 1.89 µM | [4] 5000 nM | [5] 7.18 µM | [6] 4.59 µM | [7] 4.15 µM | [8] 2070 nM | [9] 2.75 µM | [11] 3.09 µM

CCc1cc(C2=C(C(=O)O)N(c3ccccc3C(F)(F)F)S(=O)(=O)c3ccccc32)cc2c1OCO2
not listed: [1] | [9] | [13] | [15] | [16]
inactive: all other assays above

CN(C)CCCN(C)CCCN(C)C
inactive: [14] | [13]

CC(C)OC(=O)C(C)(C)Oc1ccc(C(=O)c2ccc(Cl)cc2)cc1
inactive: [14] | [13]

CC(C)COC(=O)CCCCC(=O)OCC(C)C
not listed: [1] | [13] | [14] | [15] | [16]
inactive: all other assays above

Cc1ccc(C(C)(C)C)c(O)c1
active: [6] 29.9 µM
not listed: [1] | [15] | [16]
inactive: all other assays above
